We go through 55 compounds from PubChem BioAssay AID651725 (National Center for Advancing Translational Sciences (NCATS), 2012).

Screen size: about 360,000 compounds; about 2,000 (0.56%) were called active. Not shown: some 2% with an inconclusive outcome. For the sample, actives were picked, then their nearest neighbours and some compounds at random. A number with no mark means an inactive call. Cut-off read from the data, not from the text of the source: active = activity change below about -65%; inconclusive = mostly about -30% to -63%; inactive = weaker than that.
% is set by controls: 0 for no effect and ±100 for the full control effect.

Sequence of Homeobox protein SIX1 (Homo sapiens) + Protein phosphatase EYA2 (Homo sapiens) (O00167 whole entry, looked up): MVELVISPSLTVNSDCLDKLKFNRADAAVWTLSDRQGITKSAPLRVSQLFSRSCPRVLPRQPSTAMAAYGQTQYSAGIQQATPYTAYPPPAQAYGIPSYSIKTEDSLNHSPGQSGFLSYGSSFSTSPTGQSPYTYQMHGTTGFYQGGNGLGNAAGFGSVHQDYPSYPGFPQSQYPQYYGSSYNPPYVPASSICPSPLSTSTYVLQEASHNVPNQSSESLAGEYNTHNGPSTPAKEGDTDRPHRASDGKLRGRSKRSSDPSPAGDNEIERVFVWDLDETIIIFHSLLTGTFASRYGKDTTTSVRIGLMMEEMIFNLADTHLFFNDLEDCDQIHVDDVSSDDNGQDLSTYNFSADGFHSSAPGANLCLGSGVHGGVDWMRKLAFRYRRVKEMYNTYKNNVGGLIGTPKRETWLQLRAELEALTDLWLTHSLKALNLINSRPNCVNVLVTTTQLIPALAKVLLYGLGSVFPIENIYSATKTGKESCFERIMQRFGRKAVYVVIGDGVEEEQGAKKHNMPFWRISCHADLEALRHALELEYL
Sequence of Homeobox protein SIX1 (Homo sapiens) + Protein phosphatase EYA2 (Homo sapiens) (Q15475 whole entry, looked up): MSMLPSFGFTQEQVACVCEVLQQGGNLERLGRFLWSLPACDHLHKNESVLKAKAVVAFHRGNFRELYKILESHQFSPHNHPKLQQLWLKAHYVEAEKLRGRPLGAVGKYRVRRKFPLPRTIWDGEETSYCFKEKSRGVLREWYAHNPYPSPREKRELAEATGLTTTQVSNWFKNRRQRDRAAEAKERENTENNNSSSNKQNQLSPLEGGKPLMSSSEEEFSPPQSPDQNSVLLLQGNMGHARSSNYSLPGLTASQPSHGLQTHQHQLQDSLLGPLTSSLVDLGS

For the assay, the target named is Homeobox protein SIX1 (Homo sapiens) + Protein phosphatase EYA2 (Homo sapiens) (UniProt Q15475+O00167). Briefly: qHTS Assay for Inhibitors of the Six1/Eya2 Interaction. As to conditions: AlphaScreen GST-Six1/His-Eya2 binding, biochemical; stronger effect = lower value. An outline of the steps:
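GST-Six1 + His-Eya2 (5X stock: 250/500 nM); Tris pH 8.0, 300 mM NaCl, 0.05% BSA, 0.02% Tween 20; GSH donor/Ni acceptor beads; 1 h 37 °C dark; AlphaScreen readout.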
Background: Quantitative high-throughput screening tests each substance at several concentrations.
On to `CCC(C)CN1C(=O)CSCC1(C)C(=O)NCc1ccccc1` (stereo not given), for which the activity change was 7.26%. Next, `CCC1OC(C2CC2)CC2=C1C(=O)OC(C)(C)O2` (stereo not given): -0.697%; `COc1ccc2c(c1)c(C(=O)N/N=C/c1cccs1)c(C)n2C`: -4.11%; `Cc1cc(=O)[nH]c(N/N=C/c2c(C)nn(-c3ccccc3Cl)c2Cl)n1`: 1.43%. The figure for `COC(=O)[C@@]1(Sc2ccc(C)cc2)CC(=O)N(c2cccc(SC)c2)[C@@H]1c1ccccc1` is -16.4%; for `COc1ccc(NC(=O)C2(C)Cc3c(-c4cccc(NC(C)=O)c4)ccnc3O2)cc1OC` (stereo not given) it is -4.36%; for `CCCCC(=O)NC(c1ccc(OC)c(OC)c1)c1ccc2cccnc2c1O` (stereo not given) it is -90.3% (active). With `CC1(C)OC(=O)C2=C(C[C@@H](C3CC3)O[C@H]2CCc2cccc(Cl)c2)O1`, the activity change was 7.67%.

Regarding `COCCCn1cc(CN2CC(N(C)C)CS2(=O)=O)nn1` (stereo not given), the activity change was 15.9%.

In the case of `O=c1[nH]c2cccnc2n(CCNc2ncc(C(F)(F)F)cc2Cl)c1=O`, the activity change is 5.43%. `Cc1ccc2cc(C#N)c(NCCNC(=S)NCCCN3CCOCC3)nc2c1`: the activity change was -1.85%. Next, `O=[N+]([O-])c1ccc2nc(-c3ccccn3)[nH]c2c1`: -72.6% (active). Next, `Cc1cccc(NC(=O)c2cccc(S(=O)(=O)N3CCCC3)c2)n1`: -10.7%; `Cc1nc2ccccc2n1CC(=O)N/N=C/c1cccs1`: -11.4%; `N#Cc1ccc(C(C(=O)NCc2ccccc2)n2c(=O)c(-c3ccco3)nc3ccccc32)cc1` (stereo not given): 2.42%. The figure for `c1ccc(-c2nccc(-c3ccc(-n4cnc5ccccc54)cc3)n2)nc1` is -10.5%; for `CC(=O)/C(=N\Nc1ccc(Cl)cc1Cl)Sc1cccc2cccnc12` it is -91.1% (active).

As for `Cc1[nH]nc(SCC(=O)NCC(C)C)c1[N+](=O)[O-]`, the activity change is 3.57%. The figure for `Cc1ccc(S(=O)(=O)N2[C@@H](Cc3ccccc3)CO[C@H]2CC(=O)OCc2ccccc2)cc1` is -3.63%; for `CCN1CCN(C(c2cccnc2)c2cc(Cl)c3cccnc3c2O)CC1` (stereo not given) it is -90.1% (active). With `CC(C)c1ccc(Cc2nnc(NCCCO)[nH]c2=O)cc1`, the activity change is 4.24%.

On to `CC(=O)Nc1ccc(NC(=O)C(NS(=O)(=O)c2ccc3c(c2)OCCO3)C(C)C)cc1` (stereo not given), for which the activity change was 0.533%. As to `Oc1ccc2nc(Cc3ccccc3)[nH]c2c1`, the activity change is -2.17%. Next, `Cc1ccc(NC(=O)CSc2nn3c(=O)c(C)nnc3s2)cc1Cl`: -81.7% (active). The figure for `COC(=O)[C@@]12C[C@@H](CC(=O)N3CCCCC3)C(=O)N(Cc3ccc4c(c3)OCO4)C1=CCC(C)(C)C2` is -15.9%; for `O=C(Oc1ccc(F)cc1)N1CCOCC1` it is -1.89%; for `Cc1ccc2c(c1)c1ncnc(N3CCc4ccccc4C3)c1n2C` it is -7.75%. Take `COC(=O)[C@@]12C[C@@H](CC(=O)NCc3cccc(C(F)(F)F)c3)C(=O)N(Cc3ccco3)C1=CCC(C)(C)C2`: the activity change is -8.64%.

Take `COc1cccc(CN(C)C(=O)CC[C@H]2O[C@@H](n3cnc4c(NC(=O)c5ccccc5)ncnc43)[C@H](O)[C@@H]2O)c1`: the activity change is -3.33%.

On to `CC[C@]1(c2ccccc2OC)C(=O)N(C(=O)OC)N1C(=O)OC`, for which the activity change is -0.457%. The figure for `COc1cc(N2CCCC2)c(OC)cc1/C=C(/C#N)c1cccc(Br)c1` is -67% (active); for `C=CCOCCN(C)C1=NS(=O)(=O)c2ccccc21` it is -3.42%. The figure for `CCOC(=O)[C@]12CCCC=C1N(Cc1cccc3ccccc13)C(=O)[C@H](CC(=O)NCC13CC4CC(CC(C4)C1)C3)C2` is -14%. Next, `COC(=O)C[C@H]1C=C[C@H](NC(=O)c2ccc(F)cc2)[C@@H](CO)O1`: 7.11%; `C/C(=N\Nc1cccc(C(=O)O)c1)c1ccc2c(c1)Nc1ccccc1S2`: -18.9%; `Cc1cc(NC(=O)c2cccc(N3C(=O)CCC3=O)c2)no1`: -70.6% (active). As to `O=C(NCCCc1ccccc1)C(=O)NCC1OCCN1S(=O)(=O)c1ccccc1` (stereo not given), the activity change is 5.49%.

Consider `Nc1c(C(=O)c2cccs2)sc2nsc(SCCN3CCCCC3)c12`, for which the activity change is 19.7%. `CC1(C)NC(=O)N(CC(=O)Nc2ccc(-c3ccccc3)cc2)C1=O`: the activity change was 5.24%. Turning to `Cn1c(SCC(=O)c2ccc(F)cc2)nnc1-c1ccccn1`, the activity change was 3.69%.

Consider `O=C1CCN(CCCc2ccccc2)CCN1CCO`, for which the activity change is -23.5%.

Regarding `CCC(=O)Nc1ccc(C(=O)CSc2nnc(CNc3ccc(Cl)cc3)o2)cc1OC`, the activity change is -0.882%. Consider `O=C(O)c1ccc2c3c(cccc13)C(=O)N(OS(=O)(=O)c1ccccc1)C2=O`, for which the activity change was -77.1% (active). Next, `COC(=O)C1(C(=O)OC)C[C@H](c2ccccc2)N(Cc2ccccc2OC)[C@@H]1c1ccccc1`: 1.28%; `O=C(NCCOc1ccccc1)c1ccccc1F`: 6.38%. For the compound `CC/C(O)=N\S(=O)(=O)c1ccc(N=NN(C)C)cc1`, the activity change is 0%.

Regarding `O=C(Cc1ccc(Cl)cc1)c1ccccc1`, the activity change was 4.47%. Next, `O=C(NCCCn1ccnc1)C(=O)NCC1OCCN1S(=O)(=O)c1cc(F)ccc1F` (stereo not given): -72.2% (active); `Cc1ccc(Cn2cc(CN3CC(N4CCN(C)CC4)CS3(=O)=O)nn2)cc1` (stereo not given): 2.69%; `O=S1(=O)CC(N2CCSCC2)CN1Cc1cn(Cc2cccc(Cl)c2)nn1` (stereo not given): 0.627%. Next, `Cc1cccc(N(C(=O)c2ccc(CN3CCOCC3)o2)C(C(=O)NC2CCCCC2)c2ccc(F)cc2)c1` (stereo not given): 0%; `Cc1ncc(CO)c(/C=N/NC(=O)c2cccc(S(=O)(=O)N3CCCC3)c2)c1O`: -82.4% (active); `COc1cc(/C=C/CO)cc(OC)c1O[C@@H]1O[C@H](CO)[C@@H](O)[C@H](O)[C@H]1O`: 5%.

Turning to `COc1cccc(-n2c(SCC(=O)NC3CCCCC3)nc3n[nH]c(C)c3c2=N)c1`, the activity change is -66.7% (active). Next, `COc1ccc(/C=N/Nc2nc(-c3ccc(C)cc3)c(C#N)c(=O)[nH]2)cc1`: 1.97%.
